Laboratory results taken from PubChem BioAssay (NCI).
This is part of a sample that, as a whole, favours compounds with a hit. Of some 83,000 tested, about 20% had one in any assay.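 Assay: single dose, 48 h. Readout: percent growth (0 = no net growth; negative = cell death). Active: <10.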 Activity calls are given as the source filed them.

Legend:
Test in all cases: NCI-60 one-dose screen, 48 h (100 = growth as untreated, 0 = no growth, -100 = all killed)
Details in all cases: 10 µM unless noted
NCI-H23 lung = system: NCI-H23 lung
NCI-H226 lung = system: NCI-H226 lung
NCI-H322M lung = system: NCI-H322M lung
HOP-62 NSCLC = system: HOP-62 NSCLC
NCI-H460 lung = system: NCI-H460 lung
HOP-92 NSCLC = system: HOP-92 NSCLC
A549/ATCC NSCLC = system: A549/ATCC NSCLC
786-0 renal = system: 786-0 renal
COLO 205 colon = system: COLO 205 colon
DU-145 prostate = system: DU-145 prostate
MALME-3M melanoma = system: MALME-3M melanoma
MDA-MB-231 breast = system: MDA-MB-231 breast
RXF 393 renal = system: RXF 393 renal
SF-268 CNS = system: SF-268 CNS
SF-295 CNS = system: SF-295 CNS
SF-539 CNS = system: SF-539 CNS
UACC-257 melanoma = system: UACC-257 melanoma
M14 melanoma = system: M14 melanoma
K-562 leukemia = system: K-562 leukemia

Measured: growth

COc1cc(/C=C/C(=O)c2cccnc2Nc2ccc(F)cc2)cc(OC)c1OC
inactive: NCI-H23 lung 40.2% | NCI-H226 lung 43% | NCI-H322M lung 103% | HOP-62 NSCLC 43.6% | NCI-H460 lung 22.5% | HOP-92 NSCLC 37.7% | A549/ATCC NSCLC 32.9% | 786-0 renal 70.3% | COLO 205 colon 83.9% | MALME-3M melanoma 94.2% | MDA-MB-231 breast 37.9% | RXF 393 renal 22.6% | SF-268 CNS 21.6% | SF-295 CNS 57.6% | SF-539 CNS 56.1% | UACC-257 melanoma 31.9% | M14 melanoma 70%
active: DU-145 prostate 0.388%

COc1cc(-c2nc3cc(Cl)c(Cl)cc3[nH]2)ccc1OCC(=O)N=Nc1c(O)[nH]c2ccccc12
active: NCI-H23 lung -81.1% | NCI-H226 lung -27.2% | NCI-H322M lung -40.7% | HOP-62 NSCLC -60.2% | NCI-H460 lung -68% | HOP-92 NSCLC -67.2% | A549/ATCC NSCLC 4.16% | 786-0 renal -82.6% | COLO 205 colon -78% | DU-145 prostate -69.9% | K-562 leukemia -32.4% | MALME-3M melanoma -94% | MDA-MB-231 breast -82.2% | RXF 393 renal -75.9% | SF-268 CNS -34.9% | SF-295 CNS -87.5% | SF-539 CNS -87.3% | UACC-257 melanoma -60.2% | M14 melanoma -76.1%

O=C1C=C(OCC=C(Cl)Cl)C(=O)c2ccccc21
inactive: NCI-H23 lung 57.4% | NCI-H226 lung 97.3% | NCI-H322M lung 101% | HOP-62 NSCLC 87.2% | NCI-H460 lung 99.9% | HOP-92 NSCLC 73.7% | A549/ATCC NSCLC 91.3% | 786-0 renal 94.9% | COLO 205 colon 137% | DU-145 prostate 77.4% | K-562 leukemia 80% | MALME-3M melanoma 80.9% | MDA-MB-231 breast 84.7% | RXF 393 renal 86.6% | SF-268 CNS 94.4% | SF-295 CNS 92.8% | SF-539 CNS 93.2% | UACC-257 melanoma 76.4% | M14 melanoma 83.3%

O=C1/C(=C/C(Cl)=C/c2ccccc2)SC(=S)N1CCc1ccc(O)cc1
active: NCI-H23 lung -18.1% | HOP-62 NSCLC -6.2% | NCI-H460 lung 0.138% | HOP-92 NSCLC -1.85% | A549/ATCC NSCLC -5.56% | 786-0 renal -47% | COLO 205 colon -9.3% | K-562 leukemia 5.68% | MALME-3M melanoma -2.34% | RXF 393 renal -46.1% | SF-295 CNS 4.96% | SF-539 CNS 3.33% | M14 melanoma -12.7%
inactive: NCI-H226 lung 55.7% | NCI-H322M lung 44% | DU-145 prostate 15.8% | MDA-MB-231 breast 27.3% | SF-268 CNS 19.8% | UACC-257 melanoma 17.4%

C(=N/Nc1ncc(-c2cc3cc(-c4ccccc4)ccc3o2)s1)/c1cccs1
active: NCI-H460 lung 7.38%
inactive: NCI-H23 lung 99.9% | NCI-H226 lung 104% | NCI-H322M lung 33.8% | HOP-62 NSCLC 118% | HOP-92 NSCLC 105% | A549/ATCC NSCLC 13.3% | 786-0 renal 101% | COLO 205 colon 72.4% | DU-145 prostate 97.2% | K-562 leukemia 96.6% | MALME-3M melanoma 97.8% | MDA-MB-231 breast 109% | RXF 393 renal 129% | SF-268 CNS 102% | SF-295 CNS 98.1% | SF-539 CNS 99.6% | UACC-257 melanoma 102% | M14 melanoma 111%

COc1cc2c(cc1-c1c(C)noc1C)ncc1nc(-c3ccccn3)n([C@H](C)COC(F)F)c12
inactive: NCI-H23 lung 61.1% | NCI-H226 lung 57.8% | NCI-H322M lung 51.4% | HOP-62 NSCLC 40.9% | NCI-H460 lung 57.7% | HOP-92 NSCLC 26.7% | A549/ATCC NSCLC 39% | 786-0 renal 50.4% | COLO 205 colon 29.8% | DU-145 prostate 64.2% | K-562 leukemia 32.8% | MALME-3M melanoma 70.1% | MDA-MB-231 breast 41.2% | RXF 393 renal 60.8% | SF-268 CNS 70.9% | SF-295 CNS 60.4% | SF-539 CNS 41.7% | UACC-257 melanoma 44.4% | M14 melanoma 49.5%

CCOC(=O)c1c(C(=O)OCC)c2cc(-c3ccn4c(C(=O)c5ccccc5)c(C(=O)OCC)c(C(=O)OCC)c4c3)ccn2c1C(=O)c1ccccc1
inactive: NCI-H23 lung 88.8% | NCI-H226 lung 93.1% | NCI-H322M lung 99.9% | HOP-62 NSCLC 97.4% | NCI-H460 lung 98.3% | HOP-92 NSCLC 52.4% | A549/ATCC NSCLC 91.5% | 786-0 renal 98.4% | COLO 205 colon 109% | DU-145 prostate 100% | MALME-3M melanoma 87.3% | MDA-MB-231 breast 82.8% | RXF 393 renal 96.7% | SF-268 CNS 85% | SF-295 CNS 106% | SF-539 CNS 89.9% | UACC-257 melanoma 95.1% | M14 melanoma 101%

COc1ccc2c(c1)C(=O)/C(=C/c1ccccn1)CC2
inactive: NCI-H23 lung 74.1% | NCI-H226 lung 95.8% | NCI-H322M lung 99.3% | HOP-62 NSCLC 105% | NCI-H460 lung 97.8% | HOP-92 NSCLC 84.1% | A549/ATCC NSCLC 95.2% | 786-0 renal 100% | COLO 205 colon 87.7% | DU-145 prostate 26.1% | MALME-3M melanoma 72.7% | MDA-MB-231 breast 69.4% | RXF 393 renal 83% | SF-268 CNS 90.8% | SF-295 CNS 78.2% | SF-539 CNS 72% | UACC-257 melanoma 81% | M14 melanoma 85.4%

CCOc1nc(-c2ccccc2)cc2c(O)c(C(=O)O)[nH]c(=O)c12
inactive: NCI-H23 lung 60.9% | NCI-H226 lung 101% | NCI-H322M lung 147% | HOP-62 NSCLC 98.2% | NCI-H460 lung 102% | HOP-92 NSCLC 28.2% | A549/ATCC NSCLC 108% | 786-0 renal 111% | COLO 205 colon 118% | DU-145 prostate 101% | K-562 leukemia 112% | MDA-MB-231 breast 104% | SF-268 CNS 99.2% | SF-295 CNS 104% | SF-539 CNS 94.6% | UACC-257 melanoma 60.7% | M14 melanoma 102%
active: RXF 393 renal -10.5%

C#CCOc1ccc2ncnc(N3CCC(NC(=O)CCl)CC3)c2c1
active: NCI-H226 lung 2.28% [8.25 µM]
inactive: NCI-H23 lung 71.6% [8.25 µM] | NCI-H322M lung 88.1% [8.25 µM] | HOP-62 NSCLC 68.2% [8.25 µM] | NCI-H460 lung 81.5% [8.25 µM] | HOP-92 NSCLC 56.8% [8.25 µM] | A549/ATCC NSCLC 75.7% [8.25 µM] | 786-0 renal 45.8% [8.25 µM] | COLO 205 colon 82.5% [8.25 µM] | DU-145 prostate 72.8% [8.25 µM] | K-562 leukemia 81.5% [8.25 µM] | MALME-3M melanoma 83.9% [8.25 µM] | MDA-MB-231 breast 96.1% [8.25 µM] | RXF 393 renal 16% [8.25 µM] | SF-268 CNS 49.1% [8.25 µM] | SF-295 CNS 109% [8.25 µM] | SF-539 CNS 74.6% [8.25 µM] | UACC-257 melanoma 79.7% [8.25 µM] | M14 melanoma 72.8% [8.25 µM]

CC(O)CN(CC(C)O)c1ccc2c(c1)Cc1cc([N+](=O)[O-])ccc1-2 (stereo not given)
inactive: NCI-H23 lung 93.5% | NCI-H226 lung 101% | NCI-H322M lung 65.8% | HOP-62 NSCLC 102% | NCI-H460 lung 104% | HOP-92 NSCLC 88.7% | A549/ATCC NSCLC 119% | 786-0 renal 107% | COLO 205 colon 104% | DU-145 prostate 101% | MALME-3M melanoma 83.7% | MDA-MB-231 breast 99.6% | RXF 393 renal 105% | SF-268 CNS 85.2% | SF-295 CNS 90.3% | SF-539 CNS 92.4% | UACC-257 melanoma 125% | M14 melanoma 106%

C#CC(F)(F)[C@]1(O)CC[C@H]2[C@@H]3CCC4=CC(=O)CCC4=C3[C@@H](c3ccc(C4CC4)cc3)C[C@@]21C
inactive: NCI-H226 lung 63.3% | NCI-H322M lung 88.4% | NCI-H460 lung 57.1% | A549/ATCC NSCLC 11.5% | COLO 205 colon 29.5% | DU-145 prostate 30.3% | K-562 leukemia 14.3% | RXF 393 renal 31.1% | UACC-257 melanoma 77.8% | M14 melanoma 62.2%
active: NCI-H23 lung -53.3% | HOP-62 NSCLC 9.06% | HOP-92 NSCLC -60.2% | 786-0 renal -77.3% | MALME-3M melanoma -71.7% | MDA-MB-231 breast -10.3% | SF-268 CNS -60.5% | SF-295 CNS -59.6% | SF-539 CNS -84.3%

Cc1cn2c(/C=C3/C(=O)Nc4c3ccc3ccccc43)c(C(F)(F)F)nc2s1
inactive: NCI-H23 lung 39.5% | NCI-H226 lung 53.5% | NCI-H322M lung 43.2% | HOP-62 NSCLC 27.2% | HOP-92 NSCLC 20.8% | A549/ATCC NSCLC 20.1% | 786-0 renal 24.8% | MALME-3M melanoma 42.4% | MDA-MB-231 breast 38.1% | SF-268 CNS 43.5% | UACC-257 melanoma 54.4%
active: NCI-H460 lung 9.31% | COLO 205 colon -49.4% | DU-145 prostate 4.07% | K-562 leukemia 8.76% | RXF 393 renal -19.3% | SF-295 CNS 7.54% | SF-539 CNS -5.73% | M14 melanoma 8.69%

O=C(O)c1ccc(N=CC(=O)c2ccc(-c3ccccc3)cc2)cc1
inactive: NCI-H23 lung 93.6% | NCI-H226 lung 83.9% | NCI-H322M lung 105% | HOP-62 NSCLC 103% | NCI-H460 lung 104% | HOP-92 NSCLC 84.2% | A549/ATCC NSCLC 92.1% | 786-0 renal 104% | COLO 205 colon 111% | DU-145 prostate 112% | K-562 leukemia 116% | MALME-3M melanoma 97.7% | MDA-MB-231 breast 101% | RXF 393 renal 118% | SF-268 CNS 109% | SF-295 CNS 104% | SF-539 CNS 104% | UACC-257 melanoma 93.1% | M14 melanoma 94.1%

COc1cc2c(cc1-c1c(C)noc1C)ncc1nc(C3CCCC3)n([C@H](C)COC(F)F)c12
inactive: NCI-H23 lung 53.7% | NCI-H226 lung 48.1% | NCI-H322M lung 46.6% | HOP-62 NSCLC 32% | NCI-H460 lung 51% | HOP-92 NSCLC 20% | A549/ATCC NSCLC 31.6% | 786-0 renal 45.9% | COLO 205 colon 23.9% | DU-145 prostate 67.7% | K-562 leukemia 23.5% | MALME-3M melanoma 71.1% | MDA-MB-231 breast 44.6% | RXF 393 renal 48.6% | SF-268 CNS 62.6% | SF-295 CNS 50.3% | SF-539 CNS 38.5% | UACC-257 melanoma 32.1% | M14 melanoma 40.9%
